Laboratory results published in PubChem BioAssay AID588719 (Southern Research Specialized Biocontainment Screening …, 2011).
In all, about 1,500 compounds went through this assay and about 920 (61%) were called active. The rule behind the calls is not given here. The set was probably picked from earlier hits. Some of the results follow. Entries that show only a call come without a potency. Potency and affinity values are given separately.

Assay: Vero 76 cell cytotoxicity, dose response, cytotoxicity control for VEEV inhibitor project (AID 588719)
Details: Vero 76 cells viability, cytotoxicity counter-screen; series mostly up to 25 µM

| SMILES | outcome |
| --- | --- |
| CCOC(=O)c1c(CN2CCOCC2)n(-c2ccccc2)c2ccc(O)cc12 | inactive |
| CC(C)/C(C=O)=C(/NC1CCCCC1)c1ccccc1 | inactive |
| O=C(NC1CCCCC1)c1ccc2ccccc2c1O | inactive |
| CN1c2ccccc2C(C)(C)C12CC(c1ccc(S(=O)(=O)N3CCCCC3)cc1)=NO2 (stereo not drawn) | inactive |
| COc1ccc(OC)c2cc3ccccc3cc12 | inactive |
| O=C(O)CCc1ccc(-c2ccccc2)n1-c1ccc(C(=O)O)cc1 | inactive |
| COc1cccc(C#Cc2ccc3c(c2)O[C@H](CN(C)C)[C@@H](C)CN([C@@H](C)CO)S3(=O)=O)c1 | inactive |
| O=C(Cc1n[nH]c(=O)c2ccccc12)OCc1c(Cl)cccc1Cl | inactive |
| CC(=O)c1c(O)c(C)c(O)c2c1OC1=Cc3c(c(C)nn3C)C(=O)C12C (stereo not drawn) | inactive |
| Cc1onc(-c2ccc(Cl)cc2Cl)c1-c1csc(N/N=C/c2ccccc2Cl)n1 | inactive |
| Cc1cccc(NC(=O)CSc2cc(C)c(C#N)c3nc4ccccc4n23)c1 | inactive |
| CN(C)CCNC(=O)c1cc2sc3ccccc3c2s1 | inactive |
| C(=N\Nc1nncc2ccccc12)/c1ccccc1 | inactive |
| Cc1ccc2c(Cl)cc(Cl)c(O)c2n1 | inactive |
| CCOC(=O)c1c(-c2cccc3ccccc23)csc1NC(=O)C1C2CCC(O2)C1C(=O)O (stereo not drawn) | inactive |
| CN(C)S(=O)(=O)c1cccc(C(=O)Nc2ccccc2C(=O)NC2CC2)c1 | inactive |
| CC(C)c1ccc(N=Cc2c(O)n(C3CC3)c(=S)[nH]c2=O)cc1 | inactive |
| CCOC(=O)CCCc1ccc(/C(C)=N/NC(N)=S)cc1 | inactive |
| CC(Sc1ccc(S(=O)(=O)N2CCOCC2)cn1)c1ccccc1Cl (stereo not drawn) | inactive |
| CC(C)(C)c1cc[n+](C2=C([O-])c3ccccc3C(=O)/C2=N\S(=O)(=O)c2cccs2)cc1 | inactive |
| Cc1ccccc1NS(=O)(=O)c1ccc(C(=O)NCc2ccccc2CN2CCCC2)cc1 | inactive |
| O=C(CCCOc1ccc(Cl)cc1Cl)Nc1ccccc1C(=O)O | inactive |
| O=C(Oc1oc(-c2ccco2)nc1C=Nc1ccc(Cl)cc1)c1ccco1 | inactive |
| CC1(C)Nc2ccccc2C(=O)N1c1ccc(Br)cc1 | inactive |
| COc1ccc(C/C(N)=N/OC(=O)c2cccs2)cc1 | inactive |
| Cc1cc(O)c(-c2cc(C(=O)NCCc3ccc(S(N)(=O)=O)cc3)[nH]n2)cc1C | inactive |

| SMILES | outcome |
| --- | --- |
| NNC(=O)C1CCN(S(=O)(=O)c2ccc(Cl)cc2)CC1 | inactive |
| Cc1cc(C)c2c(=O)n(CC(=O)NC3CCCC3)sc2n1 | inactive |
| COc1ccc(-c2cc(C(=O)Nc3c(C)n(C)n(-c4ccccc4)c3=O)c3ccccc3n2)c(OC)c1 | inactive |
| Cc1cc(NC(=O)COC(=O)c2c(Cl)cccc2Cl)no1 | inactive |
| COc1ccc(C)c2sc(N(CCCN(C)C)C(=O)c3ccc4c(c3)OCCO4)nc12 | inactive |
| COc1ccccc1/C=C/C(=O)c1ccccc1 | inactive |
| COC(=O)CCC1(C(N)=O)CCC(=O)c2ccccc21 (stereo not drawn) | inactive |
| CC1(C)Cc2c(sc(NC(=O)COc3cccc4ccccc34)c2C#N)C(C)(C)N1 | inactive |
| OCCCNc1cc(-c2ccnc(Nc3cccc(Cl)c3)n2)ccn1 | inactive |
| CCCC(C)NC(=O)c1ccccc1SC (stereo not drawn) | inactive |
| CC1(C)CCCN(Cc2c(O)ccc3c(=O)c(-c4nc5ccccc5s4)c(N)oc23)C1 | inactive |
| CCOC(=O)C1=NNC(=O)C1 | inactive |
| O=C(Nc1ccc(Cl)c(Cl)c1)Nc1ccccc1C(=O)O | inactive |
| CCN(CC)CCN(Cc1cc2ccc(C)cc2[nH]c1=O)C(=O)Nc1ccc(Cl)cc1 | inactive |
| O=C(COc1cccc2ccccc12)Nc1ccc(Cl)cc1C(=O)O | inactive |
| CCN(CC)CCNC(=O)c1cc2cc(Br)ccc2s1 | inactive |
| CC(=O)Nc1cc[n+](CC(=O)c2cccc([N+](=O)[O-])c2)cc1 | inactive |
| Nc1ccc(C(=O)OCc2nc3cc4ccccc4cc3[nH]2)cc1 | inactive |
| C[C@@H]1CN([C@H](C)CO)C(=O)CCCn2nncc2CO[C@@H]1CN(C)C(=O)c1cc(-c2ccccc2)on1 | inactive |
| COc1ccc(-c2onc(C)c2-c2ccc3c(c2)OCCO3)c(O)c1 | inactive |
| Cc1[nH]c2ccc(-c3nnc(SCC(=O)c4ccccc4F)o3)cc2c1C | inactive |
| O=C(CCCN1C(=O)/C(=C\c2ccco2)SC1=S)Nc1ccc2ccccc2c1 | inactive |
| CCOC(=O)c1c(NC(=O)C(C)Sc2cccc[n+]2[O-])sc2c1CCN(Cc1ccccc1)C2 (stereo not drawn) | inactive |
| Cc1nc2c(sc3nc(N4CCOCC4)c4c(c32)CC(C)(C)OC4)c(-c2ccccc2)c1C(=O)O | inactive |
| CC(C)CCOC(=O)C[N+](C)(C)CCOC1CC2CCC1(C)C2(C)C (stereo not drawn) | inactive |
| CC(Sc1nnc(Nc2ccccc2)s1)C(=O)Nc1nc(-c2ccccc2)cs1 (stereo not drawn) | inactive |

| SMILES | outcome |
| --- | --- |
| O=C1NC(=O)N(Cc2ccccc2)C(=O)/C1=C/C=C/c1ccco1 | inactive |
| CCOC(=O)N1CCN(S(=O)(=O)c2ccc(C(=O)N(CCCN(C)C)c3nc4ccc(CC)cc4s3)cc2)CC1 | inactive |
| COc1ccccc1C1CCCN1Cc1nc(-c2ccc(C)s2)oc1C (stereo not drawn) | inactive |
| NCCSc1c(-c2ccc(F)cc2)[nH]c2ccccc12 | inactive |
| CSc1nnc2c3ccccc3n(CCc3ccccc3)c2n1 | inactive |
| CN(C)CC/C=C1/c2ccccc2Sc2ccc(Cl)cc21 | inactive |
| CCCc1cc(C(=O)Nc2cnn(Cc3ccc(F)cc3)c2)no1 | inactive |
| COc1cc(C2C(C#N)=C(N)Oc3c2ccc2ccccc32)ccc1OCC(=O)Nc1ccc(C)cc1 (stereo not drawn) | inactive |
| COc1cccc(N2C(=O)/C(=C/c3ccc(C)o3)C(=O)NC2=S)c1 | inactive |
| CNCCCC12CCC(c3ccccc31)c1ccccc12 | inactive |
| Cc1ccccc1S(=O)(=O)N(C)C[C@H]1OCc2cnnn2CCCC(=O)N([C@H](C)CO)C[C@H]1C | inactive |
| CCOc1ccccc1CNC(=O)c1cc2oc3ccccc3c2n1C | inactive |
| Cc1oc(C(C)(C)C)cc1-c1cc(NC(=O)c2ccc([N+](=O)[O-])cc2)n[nH]1 | inactive |
| COc1ccccc1[C@@]1(C)ON(c2ccccc2C(F)(F)F)C1=O | inactive |
| COc1ccc(C2(C)ON(c3ccccc3C(F)(F)F)C2=O)cc1 (stereo not drawn) | inactive |
| O=C(CCN1C(=O)/C(=C/c2ccccc2F)SC1=S)NCCc1ccc(O)cc1 | inactive |
| O=C(O)CCN1C(=O)/C(=C2\C(=O)N(Cc3ccc(F)cc3)c3ccccc32)SC1=S | inactive |
| COc1cc(NC(C)CCCN)c2nc(C)ccc2c1Oc1ccc(F)cc1 (stereo not drawn) | inactive |
| O=c1c2ccccc2nc(-c2ccoc2)n1CCc1ccccc1 | inactive |
| CCc1[nH]nc(C(=O)NC2CCCc3c2cnn3-c2cc(C)cc(C)c2)c1C (stereo not drawn) | inactive |
| COc1ccc(OCCn2c(C)nc3ccccc32)cc1 | inactive |
| CCCCCCCCCCOC(=O)Cn1c(COc2cccc(OC)c2)[n+](C)c2ccccc21 | inactive |
| O=C(CSC1=Nc2ccccc2C2CC=NN12)Nc1ccc2c(c1)OCO2 (stereo not drawn) | inactive |
| NC(=O)c1ccc(NC(=O)COC(=O)C2COc3ccccc3O2)cc1 (stereo not drawn) | inactive |
| C=CCn1c(SCC(=O)NNC(=O)Nc2cccc(Cl)c2)nnc1-c1ccccc1 | inactive |
| NS(=O)(=O)c1cccc(NC(=O)CN2C(=O)C(=O)N(Cc3ccccc3)C2=O)c1 | inactive |

| SMILES | outcome |
| --- | --- |
| O=C(COC(=O)COc1ccccc1)Nc1ccc(Br)cc1F | inactive |
| CN(CCC#N)C(=O)COC(=O)c1ccc2[nH]c3c(c2c1)CCCC3 | inactive |
| Cc1ccc([C@H]2C[C@H](n3cc(-c4ccc(F)cc4)nn3)[C@@H](O)CN2CC2CCCCC2)cc1 | inactive |
| Cc1nc(-c2ccccc2)sc1C(=O)/C=C/c1ccccc1 | inactive |
| O=C(Nc1ncc(Cc2ccccc2Cl)s1)C1CCCO1 (stereo not drawn) | inactive |
| Cc1nc(S/C(C(=O)O)=C2/C(=O)Nc3ccccc32)n[nH]1 | inactive |
| O=C1Nc2cc3c(cc2C1=O)sc1ccccc13 | inactive |
| O=C(C=Cc1cccs1)c1cccs1 | inactive |
| CN1C[C@H](CNC(=O)OCc2ccccc2)C[C@@H]2c3cccc4c3c(cn4C)C[C@H]21 | inactive |
| Cc1ccc2c(c1)cc(C(=O)NCc1ccccc1)n2C | inactive |
| CCn1c(O)c(/C=N/NC(=O)c2ccccc2)c(=O)[nH]c1=S | inactive |
| COc1ccc(/C=N/NC(=O)c2cccnc2)cc1COc1ccc(NC(C)=O)cc1 | inactive |
| O=[N+]([O-])c1cccc(-c2c[n+]3c(n2-c2ccccc2)SCC3)c1 | inactive |
| COc1cc(/C=C2/SC(=S)N(CCC(=O)N3CCN(C)CC3)C2=O)cc(OC)c1OC | inactive |
| COCCN(Cc1nc(-c2ccc(-c3ccccc3)cc2)oc1C)C(C)C | inactive |
| COc1cccc(NC(=S)N(CCCN2CCCC2)Cc2cccn2Cc2ccc(Cl)cc2)c1 | inactive |
| O=C(Cc1c[nH]c2ccccc12)Nc1nnc(C2CC2)s1 | inactive |
| COc1ccc(NC(=O)[C@H](Cc2c[nH]c3ccccc23)NC(=O)[C@@H]2Cc3ccccc3CN2)cc1 | inactive |
| O=C1C2CCCN2C(c2ccccc2)N1c1ccc(Cl)cc1 (stereo not drawn) | inactive |
| CC(=O)c1c(C)cc(C)c(CSc2nc(C)cc(=O)[nH]2)c1C | inactive |
| CCc1ccc([C@@H]2C[C@H]3[C@@H](CN2S(=O)(=O)c2ccc(C)cc2)C(=O)C[C@@H](c2ccc(Cl)cc2)N3S(=O)(=O)c2ccccc2C)cc1 | inactive |
| Cc1cc2nc(/N=C(\N)NC(=O)C(C)C)nc(C)c2cc1C | inactive |
| O=c1c2ccccc2[nH]c(=S)n1CCCN1CCN(c2ccccc2F)CC1 | inactive |
| O=c1c2ccccc2[nH]c(=S)n1CCCN1CCN(c2ccccc2)CC1 | inactive |
| COc1ccc(S(=O)(=O)Nc2ccc3c(c2)C(=O)N([C@H](C)CO)C[C@H](C)[C@@H](CN(C)C(=O)Nc2ccc(C(F)(F)F)cc2)OCCCC[C@H](C)O3)cc1 | inactive |
